Experimental data reported in PubChem BioAssay (Tox21).
Values joined by “and” are separate entries in the source; they are usually repeats but may differ in a detail not shown here. Equal values may be shown once. Results filed as inconclusive are left out. A structure can be active in one record and inactive in another. Active and inactive are the calls of the source. Unless noted, calls come from the whole dose curve; as a rule, active = well fitted curve in the direction sought with a large enough effect in the repeat runs; inconclusive = weak or mixed curves; inactive = no such curve, though single readings can be large; an effect the other way counts as inactive or inconclusive.

Tests used:
[1] = qHTS assay to identify small molecule agonists of H2AX (AID 1224845; active = well fitted activation curve with a large enough effect in the signal ratio in the repeat runs, not every such curve was filed as active; the % refers to the signal ratio)
How it was run: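 Wild-type CHO-K1 cells, plated overnight, exposed 3hr at 37C to 15 concentrations (0.76% DMSO final). Lysed, then HTRF anti-pH2AX (S139) cryptate and anti-H2AX-d2 antibodies, 24 hr room temperature; 665/620 nm emission read.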

[2] = qHTS assay to identify small molecule agonists of H2AX - cell viability counter screen (AID 1224847; calls by dose curve; note: nearly all actives have a fitted effect of over 30% in size; note: potency is the fitted concentration of half-maximal effect)
How it was run: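 Cells plated first: CHO-K1, 1000 per well in 10% FBS medium, incubated overnight at 37C. Then 15-point compound titration added (final DMSO 0.76%) for 3 hr. Finally CellTiter-Glo added and luminescence read.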

[3] = qHTS RealTime-Glo MT Cell Viability Assay in HepG2 cells - 24 hour (AID 1224867); note: nearly all actives have a fitted effect of over 50% in size; note: potency is the fitted concentration of half-maximal effect
How it was run: (§1)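 qHTS, HepG2, 600 cells/well, RealTime-Glo (NanoLuc + prosubstrate) added with cells; 5 h preincubation; DMSO compound addition; 37 C; luminescence at 0/8/16/24/32/40 h.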

[4] = qHTS RealTime-Glo MT Cell Viability Assay in HEK293 cells - 32 hour (AID 1224868); note: nearly all actives have a fitted effect of over 50% in size; note: potency is the fitted concentration of half-maximal effect
How it was run: (§2)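 Assay medium contained NanoLuc luciferase plus cell-permeant prosubstrate, added with HEK293 cells at 600 cells/well. After 5 h at 37 C/5% CO2 compounds were added; plates stayed at 37 C for 40 h with serial luminescence reads.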

[5] = A CellTox Green Cytotoxicity Assay to monitor cytotoxicity in HEK293 cells - 0 hour (AID 1224869); note: nearly all actives have a fitted effect of over 50% in size
How it was run: (§3)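 Nonlytic real-time cytotoxicity: HEK293 + CellTox Green reagent plated, 5 h preincubation, pintool compound addition (23 nL in DMSO), 37 C for 40 h, fluorescence measured at successive time points.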

[6] = qHTS RealTime-Glo MT Cell Viability Assay in HepG2 cells - 40 hour (AID 1224870); note: nearly all actives have a fitted effect of over 50% in size; note: potency is the fitted concentration of half-maximal effect
How it was run: (§4)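 HepG2 cells (600/well) mixed with RealTime-Glo MT reagent, settled 5 h at 37 C/5% CO2 before compound addition. Nonlytic NanoLuc luminescence from viable-cell prosubstrate reduction read repeatedly during 40 h treatment at 37 C.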

[7] = A CellTox Green Cytotoxicity Assay to monitor cytotoxicity in HEK293 cells - 40 hour (AID 1224871); note: nearly all actives have a fitted effect of over 45% in size; note: potency is the fitted concentration of half-maximal effect
How it was run: as §3

[8] = qHTS RealTime-Glo MT Cell Viability Assay in HEK293 cells - 16 hour (AID 1224872); note: nearly all actives have a fitted effect of over 50% in size; note: potency is the fitted concentration of half-maximal effect
How it was run: as §2

[9] = qHTS RealTime-Glo MT Cell Viability Assay in HepG2 cells - 8 hour (AID 1224873); note: nearly all actives have a fitted effect of over 55% in size; note: potency is the fitted concentration of half-maximal effect
How it was run: as §4

[10] = qHTS RealTime-Glo MT Cell Viability Assay in HEK293 cells - 40 hour (AID 1224874); conditions: RealTime-Glo luminescence; max response: stronger effect = lower value; note: nearly all actives have a fitted effect of over 50% in size; note: potency is the fitted concentration of half-maximal effect
How it was run: (§5)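 Cells were seeded together with NanoLuc luciferase and a prosubstrate that viable cells reduce to a luciferase substrate. After a 5 h incubation at 37 C/5% CO2, compounds were added and luminescence was measured repeatedly during 40 h of treatment.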

[11] = A CellTox Green Cytotoxicity Assay to monitor cytotoxicity in HEK293 cells - 24 hour (AID 1224875); note: nearly all actives have a fitted effect of over 45% in size; note: potency is the fitted concentration of half-maximal effect
How it was run: as §3

[12] = A CellTox Green Cytotoxicity Assay to monitor cytotoxicity in HepG2 cells - 16 hour (AID 1224876); note: nearly all actives have a fitted effect of over 45% in size
How it was run: (§6)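 Read-out is fluorescence of a cyanine dye excluded from live cells that stains DNA of dead HepG2 cells, with signal proportional to cytotoxicity. Plates were read at 0, 8, 16, 24, 32 and 40 h after compound addition.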

[13] = qHTS RealTime-Glo MT Cell Viability Assay in HepG2 cells - 32 hour (AID 1224877); note: nearly all actives have a fitted effect of over 55% in size; note: potency is the fitted concentration of half-maximal effect
How it was run: as §1

[14] = A CellTox Green Cytotoxicity Assay to monitor cytotoxicity in HepG2 cells - 24 hour (AID 1224878); note: nearly all actives have a fitted effect of over 45% in size; note: potency is the fitted concentration of half-maximal effect
How it was run: as §6

[15] = A CellTox Green Cytotoxicity Assay to monitor cytotoxicity in HepG2 cells - 40 hour (AID 1224879); note: nearly all actives have a fitted effect of over 40% in size; note: potency is the fitted concentration of half-maximal effect
How it was run: as §6

[16] = qHTS RealTime-Glo MT Cell Viability Assay in HEK293 cells - 0 hour (AID 1224880)
How it was run: as §5

[17] = qHTS assay to identify small molecule agonists of the hypoxia (HIF-1) signaling pathway - cell viability counter screen (AID 1224844; calls by dose curve; note: nearly all actives have a fitted effect of over 50% in size; note: potency is the fitted concentration of half-maximal effect)
How it was run: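 ME-180 HRE-bla cells, 2,000/well, 0.5% dialyzed FBS; 5 hr settle, 17 hr compound at 37C/5% CO2; CCF4-AM reporter read first, then CellTiter-Glo luminescence after 30 min RT.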

[18] = qHTS assay to identify small molecule agonists of the hypoxia (HIF-1) signaling pathway (AID 1224846; active = well fitted activation curve with a large enough effect in the signal ratio in the repeat runs, not every such curve was filed as active; the % refers to the signal ratio)
How it was run: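 Cell line: CellSensor HRE-bla ME-180; 2,000 cells/well; 0.5% dialyzed FBS; 5 h preincubation; DMSO compound pin transfer; 17 h, 37C, 5% CO2; CCF4-AM added; bla FRET signal scored for activation.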

[19] = qHTS assay to identify small molecule antagonists of the estrogen related receptor (ERR) signaling pathway from Tox21 library (AID 1224848); note: nearly all actives have a fitted effect of over 50% in size
How it was run: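 Luminescent reporter read-out (ONE-Glo) from NTP's ERR cell line after 18 h treatment at 37 C with DMSO-dissolved Tox21 compounds; cells pre-plated 6 h beforehand at 2,000 per well.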

[20] = qHTS assay to identify small molecule agonists of the estrogen related receptor (ERR) signaling pathway from Tox21 library (AID 1224849; calls by dose curve; note: nearly all actives have a fitted effect of over 15% in size); conditions: ERR reporter cell line, ONE-Glo luciferase, 18 h; at 92.4 µM (top of the series)
How it was run: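 ERR cells, 6 h pre-incubation 37 C/5% CO2; cpd in DMSO pinned; 18 h 37 C; ONE-Glo added, 30 min RT; luminescence read. Agonist mode, qHTS.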
% is set by controls: 0 for no effect and ±100 for the full control effect.

CCCCCCCCP(=O)(O)O
inactive: Potency [1] | Potency [2] | Potency [3] | Potency [4] | Potency [5] | Potency [6] | Potency [7] | Potency [8] | Potency [9] | max response [10] -9.79% | Potency [11] | Potency [12] | Potency [13] | Potency [14] | Potency [15] | outcome [16]

C[C@]12C=CC3=C4CCC(=O)C=C4CC[C@H]3[C@@H]1CC[C@@H]2O
active: Potency [2] 89.2 µM and 75.9 µM
inactive: Potency [17] | outcome [18] | Potency [3] | Potency [4] | Potency [5] | Potency [6] | Potency [7] | Potency [8] | Potency [9] | max response [10] -25.8% | Potency [11] | Potency [12] | Potency [13] | Potency [14] | Potency [15] | outcome [16]

COc1ccc2c(c1OC)C(=O)O[C@H]2[C@@H]1c2cc3c(cc2CCN1C)OCO3
inactive: Potency [17] | Potency [1] | Potency [3] | Potency [4] | Potency [5] | Potency [6] | Potency [7] | Potency [8] | Potency [9] | max response [10] 4.68% | Potency [11] | Potency [12] | Potency [13] | Potency [14] | outcome [16]

C#C[C@]1(O)CC[C@H]2[C@@H]3CCC4=CC(=O)CCC4=C3C=C[C@@]21CC
active: Potency [2] 34.8 µM
inactive: Potency [17] | outcome [18] | Potency [5] | Potency [6] | Potency [7] | Potency [9] | Potency [11] | Potency [12] | Potency [13] | Potency [14] | outcome [16]

NCCc1cc(O)c(O)cc1O
inactive: Potency [17] | outcome [18] | Potency [2] | Potency [3] | Potency [5] | Potency [6] | Potency [7] | Potency [8] | Potency [9] | max response [10] -1.21% | Potency [11] | Potency [12] | Potency [13] | Potency [14] | outcome [16]

CN1C[C@H](C(=O)N[C@]2(C)O[C@@]3(O)[C@@H]4CCCN4C(=O)[C@H](Cc4ccccc4)N3C2=O)C=C2c3cccc4[nH]cc(c34)C[C@H]21
27.7 µM (active) and inactive: Potency [4]
active: Potency [17] 24.7 µM and 14.4 µM | Potency [9] 13.9 µM and 12.8 µM
inactive: Potency [2] | Potency [5] | Potency [7] | Potency [8] | max response [10] -10.8% | Potency [12] | Potency [14] | Potency [15] | outcome [16]

CN(C)c1ccc(N=O)cc1
inactive: Potency [19] | Potency [5]
active: activity change, positive = activation [20] -55.7% and -48.2% | Potency [3] 55.1 µM and 38.9 µM | Potency [6] 34.7 µM | Potency [7] 11 µM and 19.5 µM | Potency [8] 15.5 µM and 21.9 µM | Potency [9] 49.1 µM and 24.5 µM | Potency [10] 13.8 µM and 19.5 µM | Potency [11] 13.8 µM and 19.5 µM | Potency [13] 34.7 µM | Potency [14] 49.1 µM | Potency [15] 34.8 µM and 12.3 µM
